Experiment [1] is described as follows: nuclear p53 accumulation, HPV+ cells – imaging, p53-positive nuclei imaging, 24 h, 48 h (AID 1508601). Conditions: 24/48 h.
Experiment [2] concerns the target Cellular tumor antigen p53 (Homo sapiens) (UniProt P04637). The description is as above. Conditions: 24/48 h, stronger effect = higher value.
Setting [3] is: measured here: cell number at 24 h, Library stock concentration: 3.33 mM.
Where [4] appears, read: measured here: cell number at 48 h, Library stock concentration: 3.33 mM.
Where [5] appears, read: Library stock concentration: 3.33 mM.
[6] abbreviates: measured here: p53 positive nuclei at 24 h, Library stock concentration: 3.33 mM.
The mark [7] stands for this setting: measured here: cell number at 24 h, Library stock concentration: 10 mM.
[8] abbreviates: measured here: cell number at 48 h, Library stock concentration: 10 mM.
Where [9] appears, read: Library stock concentration: 10 mM.
Setting [10] is: measured here: p53 positive nuclei at 24 h, Library stock concentration: 10 mM.
Where [11] appears, read: measured here: cell number at 24 h, concentration not given here.
Setting [12] is: measured here: cell number at 48 h, concentration not given here.
The mark [13] stands for this setting: measured here: p53 positive nuclei at 24 h, concentration not given here.

The whole screen tested about 5,700 compounds, of which about 85 (1%) were called active. The sample holds actives, similar compounds and a random draw of the others, so the mix is not that of the screen. No stated cut-off is given here; in the data, active means p53-positive nuclei above about 36% (passing the limit was not always enough); inactive means the rest.

Sequence of Cellular tumor antigen p53 (Homo sapiens) (P04637 whole entry, looked up): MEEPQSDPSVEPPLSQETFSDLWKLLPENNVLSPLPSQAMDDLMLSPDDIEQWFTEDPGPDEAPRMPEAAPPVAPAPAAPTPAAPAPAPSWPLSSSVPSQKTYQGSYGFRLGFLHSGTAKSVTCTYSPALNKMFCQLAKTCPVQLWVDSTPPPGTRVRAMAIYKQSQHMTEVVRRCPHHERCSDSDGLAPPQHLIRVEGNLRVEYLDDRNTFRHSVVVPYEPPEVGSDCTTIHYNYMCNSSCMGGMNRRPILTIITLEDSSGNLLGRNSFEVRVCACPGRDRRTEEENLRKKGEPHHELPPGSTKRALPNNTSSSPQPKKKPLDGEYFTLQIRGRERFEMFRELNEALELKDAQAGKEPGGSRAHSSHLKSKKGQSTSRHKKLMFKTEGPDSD

As to `Cc1[nH]c2ccccc2c1CCNCc1ccc(C=CC(=O)NO)cc1`, the nuclei count, normalised was determined as 37% in experiment [1] (setting [3]) and 20.2% in experiment [1] (setting [4]). In addition, the results for the p53-positive nuclei, normalised in experiment [2] (setting [5]) and in experiment [2] (setting [6]) were 107% (active) and 92.9%, respectively.

With `NC(=O)c1ncn(C2OC(CO)C(O)C2O)c1O` (configuration not stated), the nuclei count, normalised was 107% in experiment [1] (measured here: cell number at 24 h, Library stock concentration: 500 nM); 106% in experiment [1] (measured here: cell number at 24 h, Library stock concentration: 1.5 uM); 114% in experiment [1] (measured here: cell number at 24 h, Library stock concentration: 4.6 uM); 113% in experiment [1] (measured here: cell number at 24 h, Library stock concentration: 13.7 uM); 103% in experiment [1] (measured here: cell number at 24 h, Library stock concentration: 41 uM); 107% in experiment [1] (measured here: cell number at 24 h, Library stock concentration: 123 uM). For the same compound, the nuclei count, normalised in experiment [1] (measured here: cell number at 24 h, Library stock concentration: 370 uM) was determined as 112%; in experiment [1] (measured here: cell number at 24 h, Library stock concentration: 1.111 mM) it was 97.9%; in experiment [1] (measured here: cell number at 24 h, Library stock concentration: 3.333 mM), 106%; in experiment [1] (setting [7]), 104%; in experiment [1] (measured here: cell number at 48 h, Library stock concentration: 500 nM), 106%; in experiment [1] (measured here: cell number at 48 h, Library stock concentration: 1.5 uM), 107%. Also, the nuclei count, normalised in experiment [1] (measured here: cell number at 48 h, Library stock concentration: 4.6 uM) came out at 110%; in experiment [1] (measured here: cell number at 48 h, Library stock concentration: 13.7 uM), 108%; in experiment [1] (measured here: cell number at 48 h, Library stock concentration: 41 uM), 107%; in experiment [1] (measured here: cell number at 48 h, Library stock concentration: 123 uM), 107%; in experiment [1] (measured here: cell number at 48 h, Library stock concentration: 370 uM), 113%; in experiment [1] (measured here: cell number at 48 h, Library stock concentration: 1.111 mM), 105%. Moreover, the nuclei count, normalised in experiment [1] (measured here: cell number at 48 h, Library stock concentration: 3.333 mM) came out at 108%; in experiment [1] (setting [8]), 102%. Moreover, the p53-positive nuclei, normalised in experiment [2] (Library stock concentration: 500 nM) is -0.204% (inactive); in experiment [2] (Library stock concentration: 1.5 uM), -0.0465% (inactive); in experiment [2] (Library stock concentration: 4.6 uM) it was 0.0159% (inactive); in experiment [2] (Library stock concentration: 13.7 uM), -0.0544% (inactive); in experiment [2] (Library stock concentration: 41 uM), -0.167% (inactive); in experiment [2] (Library stock concentration: 123 uM), -0.128% (inactive). Also, the p53-positive nuclei, normalised in experiment [2] (Library stock concentration: 370 uM) is -0.0645% (inactive); in experiment [2] (Library stock concentration: 1.111 mM) it was -0.129% (inactive); in experiment [2] (Library stock concentration: 3.333 mM), -0.208% (inactive); in experiment [2] (setting [9]) it was -0.16% (inactive); in experiment [2] (measured here: p53 positive nuclei at 24 h, Library stock concentration: 500 nM), -0.239%; in experiment [2] (measured here: p53 positive nuclei at 24 h, Library stock concentration: 1.5 uM), -0.0183%. For the same compound, the p53-positive nuclei, normalised in experiment [2] (measured here: p53 positive nuclei at 24 h, Library stock concentration: 4.6 uM) is -0.139%; in experiment [2] (measured here: p53 positive nuclei at 24 h, Library stock concentration: 13.7 uM) it was -0.19%; in experiment [2] (measured here: p53 positive nuclei at 24 h, Library stock concentration: 41 uM) it was -0.128%; in experiment [2] (measured here: p53 positive nuclei at 24 h, Library stock concentration: 123 uM), 0.0805%; in experiment [2] (measured here: p53 positive nuclei at 24 h, Library stock concentration: 370 uM), -0.0891%; in experiment [2] (measured here: p53 positive nuclei at 24 h, Library stock concentration: 1.111 mM), -0.183%. The p53-positive nuclei, normalised in experiment [2] (measured here: p53 positive nuclei at 24 h, Library stock concentration: 3.333 mM) is -0.128%; in experiment [2] (setting [10]), -0.0747%.

Regarding `O=C(c1cn2cccnc2n1)N1CCCC(Cn2cc(C3CCCC3)nn2)C1` (configuration not stated), the results for the nuclei count, normalised in experiment [1] (setting [11]) and in experiment [1] (setting [12]) were 84.5% and 92.1%, respectively. Besides, the p53-positive nuclei, normalised is -0.0576% (inactive) in experiment [2] (concentration not given here) and -0.142% in experiment [2] (setting [13]).

For `C#C[C@@]1(O)CC[C@H]2[C@@H]3CCc4cc(O)ccc4[C@@H]3CC[C@@]21C`, the nuclei count, normalised in experiment [1] (setting [3]) was determined as 80.8%; in experiment [1] (setting [4]), 66.7%. Moreover, the p53-positive nuclei, normalised in experiment [2] (setting [5]) was 15.7% (inactive); in experiment [2] (setting [6]) it was 2.17%.

Turning to `C#C[C@]1(O)CCC2C3CCc4cc(O)ccc4C3CC[C@@]21C` (some centres not stated), the nuclei count, normalised in experiment [1] (setting [11]) was found to be 85.4%; in experiment [1] (setting [12]), 37.7%. Moreover, the p53-positive nuclei, normalised in experiment [2] (concentration not given here) was 83% (active); in experiment [2] (setting [13]) it was 8.99%.

Consider `C#C[C@]1(O)CC[C@@H]2[C@@H]3CCc4cc(O)ccc4[C@@H]3CC[C@@]21C`, for which the nuclei count, normalised in experiment [1] (measured here: cell number at 24 h, Library stock concentration: 80 uM) came to 97.1%; in experiment [1] (measured here: cell number at 24 h, Library stock concentration: 400 uM), 108%; in experiment [1] (measured here: cell number at 24 h, Library stock concentration: 2 mM), 101%; in experiment [1] (setting [7]) it was 72.9%; in experiment [1] (measured here: cell number at 48 h, Library stock concentration: 80 uM) it was 108%; in experiment [1] (measured here: cell number at 48 h, Library stock concentration: 400 uM), 108%. Besides, the nuclei count, normalised turned out to be 102% in experiment [1] (measured here: cell number at 48 h, Library stock concentration: 2 mM) and 30.5% in experiment [1] (setting [8]). Besides, the p53-positive nuclei, normalised was 0.0565% (inactive) in experiment [2] (Library stock concentration: 80 uM); 0.0172% (inactive) in experiment [2] (Library stock concentration: 400 uM); 0.0704% (inactive) in experiment [2] (Library stock concentration: 2 mM); 76.1% (inactive) in experiment [2] (setting [9]); -0.0527% in experiment [2] (measured here: p53 positive nuclei at 24 h, Library stock concentration: 80 uM); 0.068% in experiment [2] (measured here: p53 positive nuclei at 24 h, Library stock concentration: 400 uM). Further, the p53-positive nuclei, normalised in experiment [2] (measured here: p53 positive nuclei at 24 h, Library stock concentration: 2 mM) amounted to 0.0711%; in experiment [2] (setting [10]), 6.02%.

Values taken from PubChem BioAssay AID1508601 (ICCB-Longwood Screening Facility, Harvard Medical School, 2020).
